The panel holds about 83,000 compounds, 20% with a hit somewhere; the sample as a whole holds those more often.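 Treatment: one concentration, 48 hours, 96-well format. Scoring: percent growth, with anything below 10 considered active.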 Active and inactive are the calls of the source.
What follows are compounds tested on UACC-62 melanoma (assay: NCI-60 one-dose screen, 48 h (100 = growth as untreated, 0 = no growth, -100 = all killed)). Settings: 10 µM unless noted.
Experimental: Growth inhibition of the UACC-62 human tumor cell line is measured as a screen for anti-cancer activity. Cells are grown in 96 well plates and exposed to the test compound for 48 hours. Compounds are tested at a single concentration, which is 10^-5 M for most compounds. The reported endpoint is percent growth (GI% or GIPRCNT), where numbers from 0 - 100% represent growth inhibition, and numbers from -100% - 0 represent cell death. For example, a value of 40 represents 60% growth inhibition. A value of 0 means no net growth occurred over the course of the experiment. A value of -40 indicates 40% of cells at the beginning of the experiment died by the end of the experiment. A value of -100 means all cells are dead at the end of the experiment.
NCI-60 Human Tumor Cell Lines Screen was performed using the standard one-dose NCI protocol, which is described in more detail at https://dtp.cancer.gov/discovery_development/nci-60/default.htm.
Compounds with GIPRCNT values below 10 were considered active. Activity score was based on GIPRCNT using the following formula: […]
Score is 0 for GIPRCNT values of 100 or above, 50 for GIPRCNT values of 0, and 100 for GIPRCNT values of -100.

Row | SMILES | growth
1 | O=C(c1ccccc1)C(CN1CCCCC1)c1ccccc1 (stereo not given) | 25.8% (inactive)
2 | O=C1Nc2ccc(Cl)cc2/C1=C/c1cccs1 | 86% (inactive)
3 | COc1cccc2c1C(=O)c1c(O)c3c(c(O)c1C2=O)C[C@@](O)(C(C)=O)C[C@@H]3O[C@H]1C[C@H](N)[C@H](O)[C@H](C)O1 | -65.8% (active)
4 | CCCn1c(N)c(C(=O)CNc2ccc(I)cc2)c(=O)[nH]c1=O | 37.1% (inactive)
5 | CC1CN(/N=C/c2ccc([N+](=O)[O-])o2)C(=N)O1 (stereo not given) | 92.7% (inactive)
6 | CCN(CC)CCOCC[C@H]1CC[C@H]2[C@@H]3[C@H](C)Cc4cc(OS(N)(=O)=O)ccc4[C@H]3CC[C@]12C | -79.7% (active)
7 | NS(=O)(=O)c1ccc(N2CC(c3nc4ccccc4[nH]3)CC2=O)cc1 (stereo not given) | 97.4% (inactive)
8 | O=c1[nH]cc(Nc2cc(Cl)c3nonc3c2[N+](=O)[O-])c(=O)[nH]1 | 94.9% (inactive)
9 | O=C(CC(C(=O)c1ccccc1)N1CCN(Cc2ccccc2)CC1)c1ccccc1 (stereo not given) | 101% (inactive)
10 | CC[C@H]1CN2CCc3cc(OC)c(OC)cc3C2C[C@@H]1CC1NCCc2cc(OC)c(OC)cc21 (stereo not given in full) | -82% (active)
11 | O=C(C(=O)N1CCOCC1)c1cn(CCCn2cc(C(=O)C(=O)N3CCOCC3)c3ccccc32)c2ccccc12 | 93.5% (inactive)
12 | Cc1nn2c(/C=C3/C(=O)Nc4cc(Cl)ccc43)c(-c3ccccc3)nc2s1 | -25.4% (active)
13 | O=c1c2c(=NCCCN3CCCC3)cc3c(=O)n(CCCN4CCCC4)c(=O)c4c(NCCCN5CCCC5)cc(c(O)n1CCCN1CCCC1)c2c4-3 | -52.2% (active)
14 | Cc1cc(C)c(C(=O)c2cccs2)c(C)c1 | 97% (inactive)
15 | CCCCOP(=O)(OCCCC)C(C(=O)OCC)C(CC(=O)OCC)C(=O)OCC (stereo not given) | 105% (inactive)
16 | CCn1cnc(C[C@H](NC(=O)[C@H](CCCCNC(=O)Nc2cc(C(F)(F)F)cc(C(F)(F)F)c2)NC(=O)Nc2cc(C(F)(F)F)cc(C(F)(F)F)c2)C(=O)OC)c1 | -88.3% [100 µM] (active)
17 | CC12CCC3C(=CCc4cc(O)ccc43)C1CCC2=O (stereo not given) | 88.9% (inactive)
18 | CCC(=O)Nc1cc2c(cc1Cl)-c1ccccc1C2 | 84.8% (inactive)
19 | OC(c1cc(-c2cccc(Cl)c2)nc2ccccc12)C1CCCCN1 (stereo not given) | -41.2% (active)
20 | N/C(=N\c1nc2ccccc2s1)NC(=O)Nc1ccccc1Cl | 26.7% (inactive)

Row | SMILES | growth
21 | COC(=O)Nc1ccc2ccc3c(NC(=O)OC)ccc4ccc1c2c43 (tested in a mixture with another compound) | 41.5% (inactive)
22 | Cc1cnc2nc(-c3ccc(N(C)C)cc3)cn2c1 | 96% (inactive)
23 | CN(C)c1ccc(-c2nc3ncc(Br)cc3o2)cc1 | 87.3% (inactive)
24 | O=C(Oc1ccccc1)C(Br)C(Br)c1ccccc1 (stereo not given) | 101% (inactive)
25 | COCCCNS(=O)(=O)c1ncnc2nc[nH]c12 | 112% (inactive)
26 | COc1cccc(-c2nc(-c3ccc(N)cc3)co2)c1 | 90.3% (inactive)
27 | COc1cccc(N2CCN(c3cccc(C)n3)CC2)c1 | 95.1% (inactive)
28 | CCNCCCn1c2c(c3ccc(F)cc3c1=O)C(=O)c1cc(OC)cnc1-2 | -34.5% (active)
29 | CC(=O)N1N=C(c2ccc(Nc3nc(NCCO)nc(NCCO)n3)cc2)CC1c1ccc(Cl)cc1 (stereo not given) | 107% (inactive)
30 | COc1ccc(C2=NN(C(N)=S)C(c3ccc4c(c3)OCO4)C2)cc1 (stereo not given) | 43.6% (inactive)
31 | Cc1nn(-c2ccccc2)c2nc(N)c(C3=NCCO3)nc12 | 96.5% (inactive)
32 | CCc1nn2c(-c3ccc(Cl)cc3C)c(-c3cc(OC)c(OC)c(OC)c3)nc2s1 | 60% (inactive)
33 | c1ccc(COc2ccc(Nc3ncnc4c3cnn4-c3ccccc3)cc2)cc1 | 93.3% (inactive)
34 | COc1ccc(C2=NN(C(C)=O)C(c3c(C)nn(-c4ccccc4)c3N3CCOCC3)C2)cc1 (stereo not given) | 87.8% (inactive)
35 | COc1ccc(C2CC(c3ccc(Nc4ccnc5cc(Cl)ccc45)cc3)=NN2C(C)=O)cc1 (stereo not given) | 54.8% (inactive)
36 | COC(=O)CC1=C(c2ccc([N+](=O)[O-])cc2)CCC1=O | 100% (inactive)
37 | N#Cc1c(-c2ccccc2)cc(-c2ccccc2)n(CCCCCCC(=O)O)c1=O | 90.7% (inactive)
38 | O=C(NC1CCS(=O)(=O)C1)c1ccc(C(=O)c2ccccc2)cc1 (stereo not given) | 95.6% (inactive)
39 | CC(NC(=O)Oc1cccc2ccccc12)c1ccccc1 (stereo not given) | 89.2% (inactive)
40 | CN(C)c1ncnc2c1ncn2C1CCCCO1 (stereo not given) | 84.5% (inactive)

Reference: PubChem BioAssay (NCI)
